Measured values published in the supplement of paper PMC6763611.

System: Plasmodium falciparum NF54
Assay: growth inhibition relative to untreated control; higher = more inhibition
Details: 72 h
Outline: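 Two media were used: minimal RPMI, and minimal RPMI carrying the chorismate end-products folate, pABA, pHBA, tyrosine, phenylalanine and tryptophan at 2.2 μM, 7.3 μM, 7.3 μM, 111 μM and 90 μM for the first five. In these media, P. falciparum NF54 ring stages (1% hematocrit, 1% parasitemia, 100 μL/well) were exposed in dark 96-well half-area plates to a single 5 μM or 1 μM test-compound dose for 72 h at 37 °C. Growth inhibition was then assessed with SYBR Green against untreated wells, subtracting background from uninfected erythrocytes.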

[1] = 1 µM, MM + chorismate end-products (CM screening medium)
[2] = 5 µM, MM + chorismate end-products (CM screening medium)

## CC(=O)OCC1OC([S-])C(OC(C)=O)C(OC(C)=O)C1OC(C)=O.CCP(CC)CC.[Au+] (stereo unspecified)
[1]
  growth inhibition: 84.8%
1 µM, minimal medium (MM)
  growth inhibition: 71.6%
[2]
  growth inhibition: 87.8%
5 µM, minimal medium (MM)
  growth inhibition: 91.7%

## C[C@]1(COc2ccc(N3CCC(Oc4ccc(OC(F)(F)F)cc4)CC3)cc2)Cn2cc([N+](=O)[O-])nc2O1
[1]
  growth inhibition: 2.53%
1 µM, minimal medium (MM)
  growth inhibition: 3.49%
[2]
  growth inhibition: 21.9%
5 µM, minimal medium (MM)
  growth inhibition: 9.3%

## COc1cccc(CC(=O)N2CCC(n3c(C)nc4ccc(F)cc43)CC2)c1
[1]
  growth inhibition: > 100%
1 µM, minimal medium (MM)
  growth inhibition: > 100%
[2]
  growth inhibition: > 100%
5 µM, minimal medium (MM)
  growth inhibition: 95.6%

## Cc1ccc(C(=O)Nc2ccc(S(=O)(=O)O)c3cc(S(=O)(=O)O)cc(S(=O)(=O)O)c23)cc1NC(=O)c1cccc(NC(=O)Nc2cccc(C(=O)Nc3cc(C(=O)Nc4ccc(S(=O)(=O)O)c5cc(S(=O)(=O)O)cc(S(=O)(=O)O)c45)ccc3C)c2)c1
[1]
  growth inhibition: < 0%
1 µM, minimal medium (MM)
  growth inhibition: < 0%
[2]
  growth inhibition: < 0%
5 µM, minimal medium (MM)
  growth inhibition: 12.6%

## N=C(N)c1ccc(-c2cc(-c3ccccc3)on2)cc1
[1]
  growth inhibition: 2.89%
1 µM, minimal medium (MM)
  growth inhibition: 5.06%
[2]
  growth inhibition: 86.7%
5 µM, minimal medium (MM)
  growth inhibition: 71.2%

## Cc1ccc2nc(C)c(-c3ccn(Cc4ccccc4)n3)n2c1
[1]
  growth inhibition: 43%
1 µM, minimal medium (MM)
  growth inhibition: 33.9%
[2]
  growth inhibition: 36.8%
5 µM, minimal medium (MM)
  growth inhibition: < 0%

## COC(=O)c1cccc2oc(-c3cccc(OC)c3NC(=O)c3cc(-c4ccccc4)on3)nc12
[1]
  growth inhibition: < 0%
1 µM, minimal medium (MM)
  growth inhibition: < 0%
[2]
  growth inhibition: < 0%
5 µM, minimal medium (MM)
  growth inhibition: < 0%

## CO[C@H]1/C=C\O[C@@]2(C)Oc3c(C)c(O)c4c(O)c(/c(=C/NN5CCN(C)CC5)c(O)c4c3C2=O)=N\C(=O)/C(C)=C\C=C/[C@H](C)[C@H](O)[C@@H](C)[C@@H](O)[C@@H](C)[C@H](OC(C)=O)[C@@H]1C
[1]
  growth inhibition: 35.5%
1 µM, minimal medium (MM)
  growth inhibition: 38.2%
[2]
  growth inhibition: > 100%
5 µM, minimal medium (MM)
  growth inhibition: 97.2%

## COc1ccc(C2=NN(C3CCCCCC3)C(=O)C2(C)C)cc1OCCCCOc1ccc(-c2nn[nH]n2)cc1
[1]
  growth inhibition: 36.5%
1 µM, minimal medium (MM)
  growth inhibition: 34.6%
[2]
  growth inhibition: 47.2%
5 µM, minimal medium (MM)
  growth inhibition: 46.8%

## COc1ccc(S(=O)(=O)Nc2ccc(CN3CCN(C(=O)c4cccc(C#N)c4)CC3)cc2)cc1
[1]
  growth inhibition: 0.529%
1 µM, minimal medium (MM)
  growth inhibition: < 0%
[2]
  growth inhibition: 41.6%
5 µM, minimal medium (MM)
  growth inhibition: 13.7%

## N#Cc1nc(-c2ccccc2F)oc1NCCc1ccccc1
[1]
  growth inhibition: < 0%
1 µM, minimal medium (MM)
  growth inhibition: < 0%
[2]
  growth inhibition: < 0%
5 µM, minimal medium (MM)
  growth inhibition: 15.2%

## COc1cc(-c2cc(-c3ccc(S(C)(=O)=O)cc3)cnc2N)ccc1O
[1]
  growth inhibition: > 100%
1 µM, minimal medium (MM)
  growth inhibition: > 100%
[2]
  growth inhibition: 96.8%
5 µM, minimal medium (MM)
  growth inhibition: 96%

## O=C(c1ccc(F)cc1)N(CCNc1ccccc1)c1ccccc1
[1]
  growth inhibition: < 0%
1 µM, minimal medium (MM)
  growth inhibition: < 0%
[2]
  growth inhibition: 58.9%
5 µM, minimal medium (MM)
  growth inhibition: 4.16%

## CC(C)(CN)c1nc(-c2ccc(Cl)c(O)c2)c(-c2ccnc(N)n2)[nH]1
[1]
  growth inhibition: 78.9%
1 µM, minimal medium (MM)
  growth inhibition: 70.8%
[2]
  growth inhibition: 30.1%
5 µM, minimal medium (MM)
  growth inhibition: 6.08%

## O=C(NC1CCN(c2ccnc3ccccc23)C1)c1cccc(C(F)(F)F)c1 (stereo unspecified)
[1]
  growth inhibition: 80.7%
1 µM, minimal medium (MM)
  growth inhibition: > 100%
[2]
  growth inhibition: 96.9%
5 µM, minimal medium (MM)
  growth inhibition: 66.7%

## Cc1ccc(NC(=O)c2nc[nH]c2C(=O)Nc2nc3ccccc3[nH]2)c(C)c1
[1]
  growth inhibition: 31%
1 µM, minimal medium (MM)
  growth inhibition: 49.8%
[2]
  growth inhibition: 26.8%
5 µM, minimal medium (MM)
  growth inhibition: 80.9%

## CCC(C)NC(=O)c1ccc(NC(=O)C2(c3ccccc3)CCCC2)cc1 (stereo unspecified)
[1]
  growth inhibition: 58%
1 µM, minimal medium (MM)
  growth inhibition: 17.8%
[2]
  growth inhibition: 61.1%
5 µM, minimal medium (MM)
  growth inhibition: 65.4%

## CC(C)(C)c1ccc(N[C@@H]2CCCC[C@H]2NC(=O)c2ccco2)cc1
[1]
  growth inhibition: 20.8%
1 µM, minimal medium (MM)
  growth inhibition: 20.6%
[2]
  growth inhibition: < 0%
5 µM, minimal medium (MM)
  growth inhibition: 1.67%

## O=C(Nc1ccccc1)c1ccc(-c2cc3ccncc3cc2OC2CCNCC2)s1
[1]
  growth inhibition: 98.5%
1 µM, minimal medium (MM)
  growth inhibition: > 100%
[2]
  growth inhibition: 96.1%
5 µM, minimal medium (MM)
  growth inhibition: 94.6%

## CC(=O)NCC1CN(c2ccc(-c3ccc(CO)cc3)c(F)c2)C(=O)O1 (stereo unspecified)
[1]
  growth inhibition: < 0%
1 µM, minimal medium (MM)
  growth inhibition: 7.91%
[2]
  growth inhibition: 31.4%
5 µM, minimal medium (MM)
  growth inhibition: 17.6%

## C[C@H]1COc2c(N3CCN(C)CC3)c(F)cc3c(=O)c(C(=O)O)cn1c23
[1]
  growth inhibition: 17.1%
1 µM, minimal medium (MM)
  growth inhibition: < 0%
[2]
  growth inhibition: 5.29%
5 µM, minimal medium (MM)
  growth inhibition: 15.8%

## Cc1cc(Nc2ccc(C(F)(F)F)cc2)n2ccnc2n1
[1]
  growth inhibition: 97.2%
1 µM, minimal medium (MM)
  growth inhibition: 94.6%
[2]
  growth inhibition: 97.3%
5 µM, minimal medium (MM)
  growth inhibition: 94.4%

## NCCN(C(=O)c1ccc(Cl)cc1Cl)c1ccc(OCc2ccc(Cl)cc2)cc1
[1]
  growth inhibition: 33.8%
1 µM, minimal medium (MM)
  growth inhibition: 27.2%
[2]
  growth inhibition: 97.9%
5 µM, minimal medium (MM)
  growth inhibition: 91.1%

## Cc1cc(C(=O)Nc2ccc(-c3ccccc3)cc2)no1
[1]
  growth inhibition: 96.4%
1 µM, minimal medium (MM)
  growth inhibition: 91.1%
[2]
  growth inhibition: 84.6%
5 µM, minimal medium (MM)
  growth inhibition: 94%

## O=C(c1ccco1)N(CCCn1ccnc1)c1nc2c(Cl)cccc2s1
[1]
  growth inhibition: 13.2%
1 µM, minimal medium (MM)
  growth inhibition: 22.3%
[2]
  growth inhibition: > 100%
5 µM, minimal medium (MM)
  growth inhibition: 92.8%

## O=C(Nc1ccc(F)c(-c2nc3cc(-c4ccccc4)cnc3[nH]2)c1)N1CCCC1
[1]
  growth inhibition: 17.5%
1 µM, minimal medium (MM)
  growth inhibition: 25.6%
[2]
  growth inhibition: 3.27%
5 µM, minimal medium (MM)
  growth inhibition: < 0%

## COc1cc(NC(=O)Cc2nn(C)c(=O)c3ccccc23)ccc1Cl
[1]
  growth inhibition: 16.1%
1 µM, minimal medium (MM)
  growth inhibition: 5.71%
[2]
  growth inhibition: 15.2%
5 µM, minimal medium (MM)
  growth inhibition: < 0%

## O=C(Nc1ccccc1-c1nc2c(C(=O)O)cccc2o1)c1ccccc1
[1]
  growth inhibition: < 0%
1 µM, minimal medium (MM)
  growth inhibition: 0.353%
[2]
  growth inhibition: < 0%
5 µM, minimal medium (MM)
  growth inhibition: < 0%

## COc1ccc2nc(C)cc(OCC(=O)Nc3ccccc3OC)c2c1
[1]
  growth inhibition: 11.7%
1 µM, minimal medium (MM)
  growth inhibition: < 0%
[2]
  growth inhibition: < 0%
5 µM, minimal medium (MM)
  growth inhibition: 27.5%

## O=[N+]([O-])c1cn2c(n1)OC[C@@H](OCc1ccc(OC(F)(F)F)cc1)C2
[1]
  growth inhibition: 36.9%
1 µM, minimal medium (MM)
  growth inhibition: 2.72%
[2]
  growth inhibition: < 0%
5 µM, minimal medium (MM)
  growth inhibition: < 0%

## Cc1nc(-c2ccccn2)nc(NCCc2ccc(S(C)(=O)=O)cc2)c1Cl
[1]
  growth inhibition: 32.5%
1 µM, minimal medium (MM)
  growth inhibition: < 0%
[2]
  growth inhibition: 8.44%
5 µM, minimal medium (MM)
  growth inhibition: < 0%

## O=C(Nc1ccc(C(F)(F)F)c(C(F)(F)F)c1)c1cc(Cl)ccc1O
[1]
  growth inhibition: 93.1%
1 µM, minimal medium (MM)
  growth inhibition: 95%
[2]
  growth inhibition: > 100%
5 µM, minimal medium (MM)
  growth inhibition: 92.5%

## CCCCc1ccc(NC(=O)Nc2ccc(O[C@H]3CCCC[C@@H]3N(C)c3ccccc3)c(F)c2)cc1
[1]
  growth inhibition: 17.3%
1 µM, minimal medium (MM)
  growth inhibition: < 0%
[2]
  growth inhibition: 98.1%
5 µM, minimal medium (MM)
  growth inhibition: 85.4%

## Brc1c(-c2ccc3c(c2)OCO3)nc2ncccn12
[1]
  growth inhibition: < 0%
1 µM, minimal medium (MM)
  growth inhibition: < 0%
[2]
  growth inhibition: 29.5%
5 µM, minimal medium (MM)
  growth inhibition: < 0%
